Among the data in ChEMBL document CHEMBL1157539, “Thousands of chemical starting points for antimalarial lead identification” (Nature, 2010) are Inhibition values, retold here.

What all share (type): functional
The test system of assay [1] is Plasmodium falciparum. The assay can be described thus: GSK_TCMDC: Inhibition of Plasmodium falciparum 3D7 in whole red blood cells, using parasite LDH activity as an index of growth. Test compounds present at 2uM.
In assay [2] the test system is Plasmodium falciparum. Description: GSK_TCMDC: Inhibition of Plasmodium falciparum Dd2 in whole red blood cells, using parasite LDH activity as an index of growth. Test compounds present at 2uM.
The test system of assay [3] is HepG2. The assay can be described thus: GSK_TCMDC: Percent inhibition of human HepG2 cell line. Test compounds present at 10uM.

Each structure is given as a SMILES string.

The Inhibition is the change of the read-out against control, counted positive when it falls. High values mean a response far below the control, low ones a response near the control. As to `CN(C)c1ccc(-c2csc(C(=O)NCC3CCN(Cc4ccc(C(C)(C)C)cc4)C3)c2)cc1.O=C(O)C(F)(F)F` (stereo not given), the Inhibition amounted to 97% in assay [1], 64% in assay [2] and 29% in assay [3].

`c1ccc2c(CNc3nc(NCC4CCCCC4)nc4[nH]cnc34)cccc2c1`: the Inhibition in assay [1] is listed as 89%; in assay [2] it was 44%; in assay [3], 0%.

For the molecule `CC(CO)(CO)NCc1cc2c3ccccc3c(CNC(C)(CO)CO)cc2c2ccccc12.CS(=O)(=O)O`, the Inhibition in assay [1] is reported as 96%; in assay [2], 98%; in assay [3] it was 40%.

Take `O=C(Nc1cccc(CN2CCN(C(=O)c3ccccc3)CC2)c1)c1ccco1.O=C(O)C(F)(F)F`: the Inhibition in assay [1] is recorded as 95%; in assay [2], 42%; in assay [3] it was 6%.

Regarding `COc1cccc(-c2ccc3c(-c4cccc(NC(C)=O)c4)cnc(N)c3c2)c1.O=CO`, the Inhibition turned out to be 99% in assay [1], 83% in assay [2] and 71% in assay [3].

Regarding `COc1cccc2cc(C(=O)N[C@@H](CC(C)C)C(=O)N[C@H](C=NN3CCCC3=O)Cc3ccccc3)oc12`, the Inhibition in assay [1] is 96%; in assay [2] it was 80%; in assay [3], 5%.

For `Clc1cc(Cl)c2cc(CN[C@H]3CCC[C@@H]3CNc3nc4ccccc4[nH]3)[nH]c2c1`, the Inhibition in assay [1] is 99%; in assay [2], 58%; in assay [3], 85%.

For the molecule `CC(C)CCN(Cc1cncn1Cc1ccccc1F)C(=O)c1cncc(-c2ccccc2)c1`, the figures for the Inhibition in assay [1], in assay [2] and in assay [3] were 96%, 3% and 1%, respectively.

For the molecule `COc1ccc2nccc([C@@H](O)CN3CCC(NCc4ccc5nsnc5c4)CC3)c2c1.O=C(O)C(=O)O`, the Inhibition came to 95% in assay [1], 64% in assay [2] and 12% in assay [3].

For the molecule `CC(C)[C@H](NC(=O)c1ccc(O)c(-c2cccc(C(F)(F)F)c2)c1)C(=O)NC1CCCc2ccccc21` (stereo not given in full), the Inhibition in assay [1] came out at 82%; in assay [2] it was 25%; in assay [3], 2%.
